According to PubChem BioAssay AID1986 (Sanford-Burnham Center for Chemical Genomics, 2009):
Where “and” joins values, the source holds several entries; their conditions need not be identical. Equal values may be shown once. Hit rate of the full screen: of about 290,000 compounds, about 890 (0.31%) were called active. Cut-off read from the data, not from the text of the source: active = inhibition mostly above about 52% (no sharp cut-off); inactive = mostly below about 76%. For the sample, actives were picked, then their nearest neighbours and some compounds at random.

Experiment: cell-free HIV fusion peptide-binding blockers – biochemical, uHTS, fluorescence dequenching, primary screen (AID 1986)
Settings: 30 min, stronger effect = higher value
[1] = measured here: repeat confirmation average inhibition, at 18.6 µM

**Q.** Which inhibition (at 20 µM) does the source give for `COCCN1C(=O)/C(=C/c2ccc(Oc3ccc([N+](=O)[O-])cn3)c(OC)c2)SC1=Nc1ccccc1` here?
**A.** The inhibition was 0.3% (inactive).

**Q.** For `O=C(Nc1cccc(C(F)(F)F)c1)/C(=C/c1ccco1)NC(=O)c1cccs1`, which inhibition (at 20 µM) is on record?
**A.** The inhibition was 15.1% (inactive).

**Q.** Which inhibition (at 20 µM) does the source give for `COc1ccc(/C=C(\C#N)c2nc3ccccc3[nH]2)cc1O` here?
**A.** Its inhibition is -0.7% (inactive).

**Q.** For `CCN1CCN(S(=O)(=O)CC2(C)C3CCC2(C)C(=O)C3Br)CC1` (centres undefined), which inhibition (at 20 µM) is on record?
**A.** The inhibition was -1.8% (inactive).

**Q.** With `CC(C)(C)C(=O)Nc1cccc(-c2nc3ccccc3[nH]2)c1` as the compound, how does the inhibition (at 20 µM) read?
**A.** Its inhibition is 1.3% (inactive).

**Q.** For `N#Cc1c(-c2ccccc2)cc(-c2ccco2)c(C#N)c1N`, which inhibition (at 20 µM) is on record?
**A.** The inhibition was 70.5% (active).

**Q.** Which inhibition (at 20 µM) does the source give for `COc1cc(/C=C2/C(=N)N3C(=NC2=O)SN=C3S(=O)(=O)C(C)C)ccc1OC(=O)c1ccco1` here?
**A.** Its inhibition is 37.9% (inactive).

**Q.** With `O=C(O)c1cccc(N/N=C/c2ccc(OC(F)(F)F)cc2)c1` as the compound, how does the inhibition (at 20 µM) read?
**A.** Its inhibition is 26.1% (inactive).

**Q.** With `Cc1ccc([N+](=O)[O-])cc1S(=O)(=O)Nc1ccc(C(=O)N(C)C)cc1` as the compound, how does the inhibition (at 20 µM) read?
**A.** The inhibition was -0.4% (inactive).

**Q.** With `C=CCNC(=S)NNc1nc(N2CCCC2)nc(N2CCCC2)n1` as the compound, how does the inhibition (at 20 µM) read?
**A.** The inhibition was -0.8% (inactive).

**Q.** For `CCCCC[C@H](O)/C=C/[C@@H]1[C@@H](C/C=C\CCCC(=O)O)[C@@H](O)C[C@H]1O`, which inhibition (at 20 µM) is on record?
**A.** Its inhibition is -0.8% (inactive).

**Q.** For `COC(=O)C(=Cc1ccc(-c2ccsc2C(=O)OC)o1)C(=O)OC`, which inhibition (at 20 µM) is on record?
**A.** Its inhibition is -1% (inactive).

**Q.** For `Cc1cc(S(=O)(=O)N2CCN(c3ccccn3)CC2)c(C)cc1Cl`, which inhibition (at 20 µM) is on record?
**A.** Its inhibition is -0.6% (inactive).

**Q.** For `CN(C)/C=C(/C(=O)c1ccc(Cl)c(Cl)c1)S(C)(=O)=O`, which inhibition (at 20 µM) is on record?
**A.** Its inhibition is 0.6% (inactive).

**Q.** Which inhibition (at 20 µM) does the source give for `CCCN1C(=O)/C(=C/c2c(N3CCNC(=O)C3CC(=O)OC)nc3c(C)cccn3c2=O)SC1=S` (centres undefined) here?
**A.** Its inhibition is 148% (inactive).

**Q.** For `CS(=O)(=O)C1=NN2C(=N)/C(=C\c3ccc(OC(=O)c4ccco4)cc3)C(=O)N=C2S1`, which inhibition (at 20 µM) is on record?
**A.** Its inhibition is 47.6% (inactive).

**Q.** Which inhibition (at 20 µM) does the source give for `CCCCN1C(=O)/C(=C/C=C2\N(C)c3ccccc3C2(C)C)SC1=S` here?
**A.** Its inhibition is -0.3% (inactive).

**Q.** Which inhibition (at 20 µM) does the source give for `Cc1ccc(C)c(NC(=O)CSc2nnc(C3CCCCC3)o2)c1` here?
**A.** Its inhibition is -1.1% (inactive).

**Q.** With `COc1cc(NC(=O)C(C)Oc2ccccc2)ccc1NC(=O)COc1ccccc1` (centres undefined) as the compound, how does the inhibition (at 20 µM) read?
**A.** Its inhibition is 1.7% (inactive).

**Q.** Which inhibition (at 20 µM) does the source give for `Cc1ccc(N2C(=O)/C(=C\c3ccco3)SC2=S)cc1` here?
**A.** Its inhibition is 71.5% (inactive).

**Q.** What about the inhibition [1] of the same compound?
**A.** Its inhibition is -1.2%.

**Q.** Which inhibition (at 20 µM) does the source give for `O=C(O)CS(=O)CC(=O)Nc1cccc(C(F)(F)F)c1` (centres undefined) here?
**A.** Its inhibition is 0.3% (inactive).

**Q.** Which inhibition (at 20 µM) does the source give for `CCN(CC)S(=O)(=O)c1ccc(NC(=S)NC(=O)C2CCC2)cc1` here?
**A.** The inhibition was 0.1% (inactive).

**Q.** For `Cn1nc(CC(=O)Nc2cccnc2N2CCOCC2)c2ccccc2c1=O`, which inhibition (at 20 µM) is on record?
**A.** The inhibition was 0.1% (inactive).

**Q.** For `Cc1[nH]n(-c2ncc(-c3ccc(Cl)cc3)s2)c(=O)c1C(c1ccc(Cl)cc1)C(C#N)C#N` (centres undefined), which inhibition (at 20 µM) is on record?
**A.** Its inhibition is 48.5% (inactive).

**Q.** For `Cc1cc[n+](-c2[nH]c(=O)sc2/C=N/N=C(\[O-])c2ccccc2)cc1C`, which inhibition (at 20 µM) is on record?
**A.** The inhibition was 116% (active).

**Q.** What about the inhibition [1] of the same compound?
**A.** Its inhibition is 93.6%.

**Q.** Which inhibition (at 20 µM) does the source give for `CCN(CC(=O)Nc1c(F)cccc1F)C(=O)c1ccccc1F` here?
**A.** Its inhibition is 0.4% (inactive).

**Q.** Which inhibition (at 20 µM) does the source give for `Cc1cc(OCC(=O)NCc2cccnc2)c2c(C)c(Cc3ccccc3)c(=O)oc2c1` here?
**A.** Its inhibition is 1.1% (inactive).

**Q.** For `COc1ccccc1C(NC(C)=O)c1cc(Cl)c2cccnc2c1O` (centres undefined), which inhibition (at 20 µM) is on record?
**A.** The inhibition was -2.4% (inactive).

**Q.** With `O=C1/C(=C/c2cccs2)CCC/C1=C\c1cccs1` as the compound, how does the inhibition (at 20 µM) read?
**A.** The inhibition was 31.9% (inactive).

**Q.** With `O=c1cc2c(=O)oc3cc(O)c(O)oc3c2c(O)c1O` as the compound, how does the inhibition (at 20 µM) read?
**A.** The inhibition was 44.6% (inactive).

**Q.** Which inhibition (at 20 µM) does the source give for `COc1ccc(/C=C2/N=C(c3cccs3)OC2=O)cc1OC(C)C` here?
**A.** Its inhibition is 106% (active).

**Q.** And the inhibition [1]?
**A.** Its inhibition is 100%.

**Q.** For `COc1cccc(/C=C(\CC(=O)O)c2nc3ccccc3s2)c1`, which inhibition (at 20 µM) is on record?
**A.** The inhibition was 3.6% (inactive).

**Q.** For `O=C(CCCN1C(=O)/C(=C/c2ccco2)SC1=S)Nc1ccccc1C(=O)O`, which inhibition (at 20 µM) is on record?
**A.** The inhibition was 67.2% (inactive).

**Q.** And the inhibition [1]?
**A.** Its inhibition is 29.8%.

**Q.** For `Oc1c(Br)cc(/C=N/n2c(-c3ccccc3)n[nH]c2=S)c(O)c1Br`, which inhibition (at 20 µM) is on record?
**A.** Its inhibition is 53.2% (active).

**Q.** For `CCOC(=O)Cn1c(=O)n(Cc2ccc(C)cc2)c(=O)c2cccnc21`, which inhibition (at 20 µM) is on record?
**A.** The inhibition was 1.3% (inactive).

**Q.** Which inhibition (at 20 µM) does the source give for `CC1CCN(c2ccc3nnc(CCC(=O)N4CCN(c5ccccc5F)CC4)n3n2)CC1` here?
**A.** Its inhibition is 0.3% (inactive).

**Q.** For `O=C(Nc1cc(S(=O)(=O)N2CCCCC2)ccc1O)c1ccccc1NS(=O)(=O)c1ccc(F)cc1`, which inhibition (at 20 µM) is on record?
**A.** Its inhibition is 49.5% (inactive).

**Q.** For `CC1=C(C#N)C(=O)N(C2CCS(=O)(=O)C2)C(=O)/C1=C\c1ccco1` (centres undefined), which inhibition (at 20 µM) is on record?
**A.** Its inhibition is 83.1% (active).

**Q.** With `O=C1CN(/N=C/c2ccc([N+](=O)[O-])o2)C(=O)N1` as the compound, how does the inhibition (at 20 µM) read?
**A.** The inhibition was 146% (inactive).

**Q.** For `CCc1nnc(NC(=O)C2Cc3ccccc3C(=O)O2)s1` (centres undefined), which inhibition (at 20 µM) is on record?
**A.** The inhibition was -3.6% (inactive).

**Q.** With `O=C(Nc1ccccc1)c1ccc(NCCc2ccccc2)c([N+](=O)[O-])c1` as the compound, how does the inhibition (at 20 µM) read?
**A.** Its inhibition is 147% (inactive).

**Q.** With `COc1cc2c(cc1OC)-c1cc3ccc4c(c3c[n+]1CC2)OCO4` as the compound, how does the inhibition (at 20 µM) read?
**A.** Its inhibition is 120% (active).

**Q.** And the inhibition [1]?
**A.** Its inhibition is 70.7%.

**Q.** Which inhibition (at 20 µM) does the source give for `CC(C(=O)O)N1C(=O)/C(=C/C=C/c2ccco2)SC1=S` (centres undefined) here?
**A.** Its inhibition is 88.9% (active).

**Q.** With `CC(C)(C)c1ccc(C(=O)Nc2cccc3ncccc23)cc1` as the compound, how does the inhibition (at 20 µM) read?
**A.** Its inhibition is 62% (active).

**Q.** And the inhibition [1]?
**A.** The inhibition was 65.1%.

**Q.** For `O=C1N/C(=N\S(=O)(=O)Cc2ccccc2)S/C1=C/c1cc([N+](=O)[O-])ccc1O`, which inhibition (at 20 µM) is on record?
**A.** The inhibition was 69.6% (active).

**Q.** Which inhibition (at 20 µM) does the source give for `COc1ccc2cc(CCNS(=O)(=O)c3c(C)cc(C)cc3C)c(=O)[nH]c2c1` here?
**A.** Its inhibition is -1.1% (inactive).

**Q.** For `Cc1ccc(-n2c(=O)c3ccc(C(=O)NCc4ccco4)cc3n(Cc3ccccc3C#N)c2=O)cc1`, which inhibition (at 20 µM) is on record?
**A.** Its inhibition is -1.1% (inactive).

**Q.** With `CC(C)(C)/C(O)=C(/C#N)c1nc2ccccc2[nH]1` as the compound, how does the inhibition (at 20 µM) read?
**A.** Its inhibition is -1.6% (inactive).

**Q.** For `CCc1ccc(-c2cc3c(=O)n(CC(=O)NCCN4CCCCC4C)nc(C)n3n2)cc1` (centres undefined), which inhibition (at 20 µM) is on record?
**A.** The inhibition was -0.3% (inactive).

**Q.** With `COc1cc2[nH]c(=O)n(CCCCCC(=O)NCCc3c[nH]c4ccccc34)c(=O)c2cc1OC` as the compound, how does the inhibition (at 20 µM) read?
**A.** Its inhibition is 2.6% (inactive).

**Q.** Which inhibition (at 20 µM) does the source give for `CN1CCC2(CC1)C1CN(C)CC=C1C(C#N)=C(N)C2(C#N)C#N` (centres undefined) here?
**A.** The inhibition was 51.5% (active) and 103% (active).

**Q.** What about the inhibition [1] of the same compound?
**A.** Its inhibition is 50.3%.

**Q.** With `O=C(Nc1nnc(C2CC2)s1)C1COc2ccccc2O1` (centres undefined) as the compound, how does the inhibition (at 20 µM) read?
**A.** The inhibition was -2.5% (inactive).

**Q.** For `CC(C)=C1C(=O)NN(c2ccc(C)c(Cl)c2)C1=O`, which inhibition (at 20 µM) is on record?
**A.** Its inhibition is 66.4% (active).

**Q.** For `N#C/C(=C\c1ccc(N2CCOCC2)o1)c1nc2ccccc2[nH]1`, which inhibition (at 20 µM) is on record?
**A.** The inhibition was 48.3% (inactive).

**Q.** For `N#C/C(=C\c1ccccc1OCc1ccc(C(=O)O)cc1)c1ccccc1`, which inhibition (at 20 µM) is on record?
**A.** Its inhibition is 19.1% (inactive).

**Q.** With `CCS(=O)(=O)c1ccc2oc(Nc3cc(Cl)ccc3OC)nc2c1` as the compound, how does the inhibition (at 20 µM) read?
**A.** Its inhibition is -1% (inactive).

**Q.** With `CCOc1cccc(C(=O)Nc2cccc(C(C)=O)c2)c1` as the compound, how does the inhibition (at 20 µM) read?
**A.** Its inhibition is -0.2% (inactive).

**Q.** Which inhibition (at 20 µM) does the source give for `COc1cccc(NC(=O)Cn2nnc(C(=O)Nc3cc(Cl)ccc3OC)c2N)c1` here?
**A.** Its inhibition is 1.3% (inactive).

**Q.** Which inhibition (at 20 µM) does the source give for `CCOC(=O)/C(C#N)=C/c1ccc(N2CCN(C)CC2)cc1` here?
**A.** The inhibition was 7.2% (inactive).

**Q.** For `CCOc1ccc(NC(=O)C2CSC(c3ccncc3)=N2)cc1` (centres undefined), which inhibition (at 20 µM) is on record?
**A.** Its inhibition is 1.2% (inactive).

**Q.** With `CCOC(=O)N1CC=C2C(C#N)=C(N)C(C#N)(C#N)[C@H](c3ccccc3OCC)[C@H]2C1` as the compound, how does the inhibition (at 20 µM) read?
**A.** The inhibition was 0.7% (inactive).

**Q.** Which inhibition (at 20 µM) does the source give for `Cc1ccc(C)c(S(=O)(=O)N2CCN(C(=O)c3ccc(N4CCCC4)c([N+](=O)[O-])c3)CC2)c1` here?
**A.** Its inhibition is 0.3% (inactive).
